This note sets out measurements from PubChem BioAssay (Tox21).

Several values for one entry are separate records, joined by “and”; a condition that tells them apart may be missing. Equal entries are not always repeated. A number with no mark means an inactive call. Records with an inconclusive call do not appear. Activity calls are given as the source filed them. Unless noted, the call rests on the fitted dose curve.

The nature of assay [1]: qHTS assay to identify small molecule antagonists of the sonic hedgehog signaling (Shh) pathway (AID 1259369). Further: nearly all actives have a fitted effect of over 45% in size. Further: potency means the concentration at half of the fitted maximal effect. In outline:
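Stable Gli1-Luc reporter NIH/3T3 clone; quantitative HTS in stimulated mode with conditioned medium. Luminescence measured after 24hr compound treatment at 37 C.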
(In general: qHTS replaces the single test concentration by a dilution series.)

A short description of assay [2]: qHTS assay to identify small molecule agonists of the androgen receptor (AR) signaling pathway in the presence of an antagonist - cell viability counter screen (AID 1259379; active means well fitted curve in the direction sought with a large enough effect in the repeat runs; an effect the other way counts as inactive or inconclusive; further: nearly all actives have a fitted effect of over 25% in size; further: potency means the concentration at half of the fitted maximal effect;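 on activity change, negative = cytotoxicity: MDA-kb2 human breast cancer cells carrying an MMTV luciferase reporter; series mostly up to about 92 µM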). Summed up:
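Nilutamide-containing (3.0uM final) MDA-kb2 cultures, 3,000 cells/well, were treated with compounds across 15 concentrations. After 16 hr at 37C with no CO2, cell viability was determined by CellTiter-Fluor fluorescence in the luciferase assay wells.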

Assay [3] can be described thus: qHTS assay to identify small molecule agonists of the estrogen receptor beta (ER-beta) signaling pathway - cell viability counter screen (AID 1259380; active means well fitted curve in the direction sought with a large enough effect in the repeat runs; an effect the other way counts as inactive or inconclusive; further: nearly all actives have a fitted effect of over 30% in size; further: potency means the concentration at half of the fitted maximal effect). Summed up:
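Steps: plate ER-beta-UAS-bla HEK293T cells, rest 6 hr; add compounds in DMSO; incubate 16 hr at 37C, 5% CO2; add FRET substrate 2 hr; add CellTiter-Glo, wait 30 min at room temperature; read luminescence.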

The nature of assay [4]: qHTS assay to identify small molecule antagonists of the estrogen receptor beta (ER-beta) signaling pathway - cell viability counter screen (AID 1259382; active means well fitted curve in the direction sought with a large enough effect in the repeat runs; an effect the other way counts as inactive or inconclusive; further: nearly all actives have a fitted effect of over 55% in size; further: potency means the concentration at half of the fitted maximal effect; on activity change, negative = cytotoxicity: series mostly up to about 92 µM). Summed up: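 Viability is scored by CellTiter-Glo luminescence (30 min, room temperature) in ER-beta-UAS-bla HEK293T wells already read for reporter fluorescence. Compound exposure lasts 16 hr at 37C alongside 1nM 17-beta-estradiol in charcoal-stripped serum medium.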

The target in assay [5] is Estrogen receptor (Homo sapiens) (UniProt P03372). Briefly: qHTS assay to identify small molecule agonists of the estrogen receptor alpha (ER-alpha) signaling pathway in the presence of an antagonist (AID 1259383). Further: top concentration of the series differs between compounds; nearly all actives have a fitted effect of over 15% in size. Summed up: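 Readout was ERE-driven luciferase luminescence in VM7Luc4E2 cells, which express full-length ER-alpha endogenously. Compounds were tested at 15 concentrations for 22hr alongside 10.0nM ICI-182,780 (final concentration).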

The nature of assay [6]: qHTS assay to identify small molecule agonists or antagonists of the thyroid stimulating hormone receptor (TSHR) signaling pathway - wild type cell line counter screen (AID 1259384). Summed up: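 Counter screen in untransfected Hek293: compounds (15-point titration, triplicate) plus phosphodiesterase inhibitor Ro20-1724 added after 18 h plating; 30 min RT. Intracellular cAMP via competitive d2/cryptate immunoassay, 1 h incubation.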

The target of assay [7] is Thyrotropin receptor (Homo sapiens) (UniProt P16473). Put plainly: qHTS assay to identify small molecule antagonists of the thyroid stimulating hormone receptor (TSHR) signaling pathway (AID 1259385). Further: nearly all actives have a fitted effect of over 20% in size. Further: potency means the concentration at half of the fitted maximal effect. In outline: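 Antagonist mode: compound-treated TSHR-expressing HEK293 cells were stimulated with 1.5 ng/mL TSH (final) in presence of Ro20-1724 for 30 min at RT. HTRF cAMP detection after 1 h; each compound tested at 15 concentrations, triplicate.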

For assay [8], the target named is Androgen receptor (Homo sapiens) (UniProt P10275). Put plainly: qHTS assay to identify small molecule agonists of the androgen receptor (AR) signaling pathway in the presence of an antagonist (AID 1259381). Further: nearly all actives have a fitted effect of over 15% in size. Further: potency means the concentration at half of the fitted maximal effect. In outline:
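Reporter-gene luminescence from MDA-kb2 cells exposed 16hr at 37C (0% CO2) to 15-point compound titrations with 3.0uM final nilutamide as AR antagonist.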
On the % scale 0 is the no-effect control and ±100 the full control effect.

Estrogen receptor (Homo sapiens), sequence (P03372 whole entry, looked up): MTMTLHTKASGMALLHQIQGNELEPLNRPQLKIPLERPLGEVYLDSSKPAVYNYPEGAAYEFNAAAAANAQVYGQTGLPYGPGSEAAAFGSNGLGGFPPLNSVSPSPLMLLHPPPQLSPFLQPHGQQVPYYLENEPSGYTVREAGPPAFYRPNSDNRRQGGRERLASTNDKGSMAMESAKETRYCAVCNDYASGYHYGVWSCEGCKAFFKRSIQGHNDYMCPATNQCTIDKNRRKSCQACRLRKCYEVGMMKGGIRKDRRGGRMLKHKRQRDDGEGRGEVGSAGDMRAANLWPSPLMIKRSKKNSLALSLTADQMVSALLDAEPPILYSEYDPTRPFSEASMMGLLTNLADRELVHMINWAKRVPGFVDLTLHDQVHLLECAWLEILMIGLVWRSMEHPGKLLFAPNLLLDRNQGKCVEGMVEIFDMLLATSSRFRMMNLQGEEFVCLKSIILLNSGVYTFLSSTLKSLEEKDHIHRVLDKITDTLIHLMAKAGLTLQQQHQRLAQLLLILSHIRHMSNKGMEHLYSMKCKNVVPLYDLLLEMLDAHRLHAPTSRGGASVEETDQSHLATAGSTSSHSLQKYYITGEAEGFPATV
Androgen receptor (Homo sapiens), sequence (P10275 whole entry, looked up): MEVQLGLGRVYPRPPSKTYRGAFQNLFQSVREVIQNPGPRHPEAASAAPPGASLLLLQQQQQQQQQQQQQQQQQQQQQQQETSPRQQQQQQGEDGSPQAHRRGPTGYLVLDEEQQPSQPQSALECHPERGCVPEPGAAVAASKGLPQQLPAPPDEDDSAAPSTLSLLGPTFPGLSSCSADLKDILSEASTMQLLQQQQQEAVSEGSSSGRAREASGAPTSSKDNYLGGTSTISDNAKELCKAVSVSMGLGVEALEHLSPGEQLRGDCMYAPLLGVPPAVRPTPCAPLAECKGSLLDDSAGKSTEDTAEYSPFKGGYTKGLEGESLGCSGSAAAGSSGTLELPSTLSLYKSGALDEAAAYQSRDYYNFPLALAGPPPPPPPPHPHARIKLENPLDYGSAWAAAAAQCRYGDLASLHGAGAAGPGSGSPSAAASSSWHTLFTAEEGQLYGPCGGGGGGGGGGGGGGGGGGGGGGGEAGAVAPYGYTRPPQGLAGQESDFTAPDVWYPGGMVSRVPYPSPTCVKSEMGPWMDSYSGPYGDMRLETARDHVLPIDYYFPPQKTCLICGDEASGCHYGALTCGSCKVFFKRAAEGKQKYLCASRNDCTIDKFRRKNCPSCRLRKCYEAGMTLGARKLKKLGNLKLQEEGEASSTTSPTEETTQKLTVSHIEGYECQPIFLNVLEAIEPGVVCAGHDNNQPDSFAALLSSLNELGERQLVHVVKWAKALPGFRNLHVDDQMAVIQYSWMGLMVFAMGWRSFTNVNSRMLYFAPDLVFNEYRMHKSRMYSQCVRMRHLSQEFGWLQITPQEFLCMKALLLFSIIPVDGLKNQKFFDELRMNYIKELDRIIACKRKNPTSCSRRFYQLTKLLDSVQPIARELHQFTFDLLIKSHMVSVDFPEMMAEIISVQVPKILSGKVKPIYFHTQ
Thyrotropin receptor (Homo sapiens), sequence (P16473 whole entry, looked up): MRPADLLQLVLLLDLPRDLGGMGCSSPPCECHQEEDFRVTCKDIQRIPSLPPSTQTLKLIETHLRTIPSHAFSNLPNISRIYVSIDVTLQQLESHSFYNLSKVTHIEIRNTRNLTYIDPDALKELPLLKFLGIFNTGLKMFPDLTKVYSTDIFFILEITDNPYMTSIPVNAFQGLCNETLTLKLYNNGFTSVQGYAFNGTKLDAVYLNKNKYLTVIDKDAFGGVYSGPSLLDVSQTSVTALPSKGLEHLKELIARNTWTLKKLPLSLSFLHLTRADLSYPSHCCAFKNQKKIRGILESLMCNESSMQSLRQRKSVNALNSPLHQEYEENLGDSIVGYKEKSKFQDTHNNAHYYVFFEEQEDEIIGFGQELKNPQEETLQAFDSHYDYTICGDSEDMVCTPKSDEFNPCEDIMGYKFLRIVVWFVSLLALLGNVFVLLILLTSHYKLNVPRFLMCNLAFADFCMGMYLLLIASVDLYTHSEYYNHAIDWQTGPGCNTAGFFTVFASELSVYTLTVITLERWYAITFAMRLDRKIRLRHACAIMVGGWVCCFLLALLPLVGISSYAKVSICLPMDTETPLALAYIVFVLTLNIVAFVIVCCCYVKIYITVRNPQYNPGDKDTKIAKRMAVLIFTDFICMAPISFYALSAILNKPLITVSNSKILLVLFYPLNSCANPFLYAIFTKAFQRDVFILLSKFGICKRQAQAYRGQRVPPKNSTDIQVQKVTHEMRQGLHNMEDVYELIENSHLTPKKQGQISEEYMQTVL

For the compound `[F][Sn]([c]1ccccc1)([c]1ccccc1)[c]1ccccc1`, the Potency in assay [1] was 48.6 nM (active); in assay [2], 4.33 µM (active); in assay [3] it was 1.22 µM (active); in assay [4] it was 1.22 µM (active); in assay [7], 15.4 µM (active). The Potency result in assay [5] and in assay [6] was “inactive” each time.

Take `Cc1c([N+](=O)[O-])cc2c(c1[N+](=O)[O-])C(C)(C)CC2(C)C`: the Potency result in assay [1], in assay [2], in assay [3], in assay [4], in assay [5] and in assay [6] was “inactive” in each case. Also, the Potency result in assay [7] was “inactive”.

Turning to `CC(=O)[O-].CC(=O)[O-].CC(=O)[O-].[Sb+3]`, in assay [1], the activity change, negative = inhibition was 2.99% [at 3.27 µM]. The activity change, negative = cytotoxicity in assay [2] is 3.2% [at 3.27 µM]; in assay [3], 2.42% [at 3.32 µM]; in assay [4], -1.85% [at 3.27 µM].

Turning to `COC(=O)c1cc(Oc2ccc(Cl)cc2Cl)ccc1[N+](=O)[O-]`, the Potency entry in assay [1], in assay [2], in assay [3], in assay [4] and in assay [5] was “inactive” each time.

As for `CCN1CCC2(CC1)COc1cc3c(cc12)N(C(=O)c1ccc(-c2ccc(-c4nnc(C)o4)cc2C)cc1)CC3`, the Potency in assay [1] is 2000 nM (active); in assay [2], 63.3 µM (active); in assay [4], 11.2 µM (active); in assay [7], 63.3 µM (active). The Potency entry in assay [8], in assay [5] and in assay [6] was “inactive” in each case.

For `COC(=O)N(OC)c1ccccc1COc1ccn(-c2ccc(Cl)cc2)n1`, the results for the Potency in assay [1], in assay [2] and in assay [3] were 68.6 nM (active), 1.37 µM (active) and 0.969 µM (active), respectively. In addition, the Potency entry in assay [4], in assay [5], in assay [6] and in assay [7] was “inactive” in each case.

Turning to `CCN(CC)C(=O)N[C@@H]1C=C2c3cccc4[nH]cc(c34)C[C@@H]2N(C)C1`, the Potency result in assay [1], in assay [2], in assay [3], in assay [4], in assay [5] and in assay [6] was “inactive” in each case. Moreover, the Potency result in assay [7] was “inactive”.

With `CCn1cc[n+](C)c1` (tested in a mixture with another compound), the Potency result in assay [1], in assay [2], in assay [3] and in assay [4] was “inactive” throughout.

For the compound `Cc1nn(-c2cc(NS(C)(=O)=O)c(Cl)cc2Cl)c(=O)n1C(F)F`, the Potency result in assay [1], in assay [2], in assay [3], in assay [8], in assay [4] and in assay [6] was “inactive” each time. The Potency entry in assay [7] was “inactive”.

In the case of `C=C(C)C(=O)[O][Sn]([CH2]CCC)([CH2]CCC)[CH2]CCC`, the Potency in assay [1] was 217 nM (active); in assay [2] it was 1.72 µM (active); in assay [3], 1.37 µM (active); in assay [4], 1.54 µM (active); in assay [7], 12.2 µM (active). The Potency result in assay [5] is “inactive”.

Regarding `CC(=O)[O-].CC(=O)[O-].O.O.[Zn+2]`, the Potency result in assay [1], in assay [2], in assay [3] and in assay [4] was “inactive” in each case.

For the compound `Cc1c([N+](=O)[O-])c(C)c([N+](=O)[O-])c(C(C)(C)C)c1[N+](=O)[O-]`, the Potency entry in assay [1], in assay [2], in assay [5] and in assay [7] was “inactive” each time. In addition, the Potency in assay [3] is 27.3 µM (active).

Consider `Clc1c(Cl)c(Cl)c(Cl)c(Cl)c1Cl`, for which the activity change, negative = inhibition in assay [1] was 3.84% [at 8.39 µM]; in assay [7], 2.16% [at 8.39 µM]. The figures for the activity change, negative = cytotoxicity in assay [2], in assay [3] and in assay [4] were 1.03% [at 8.39 µM], 0.531% [at 8.39 µM] and 8.34% [at 8.39 µM], respectively. Moreover, the cAMP activity change in assay [6] was -1.12% [at 8.39 µM, stronger effect = higher value].

In the case of `CC(Cc1ccc2c(c1)OCO2)NO` (stereo not given), the Potency result in assay [1], in assay [2], in assay [3], in assay [4], in assay [5] and in assay [6] was “inactive” each time. For the same compound, the Potency result in assay [7] was “inactive”.

`CN=C=O`: the Potency result in assay [1], in assay [2], in assay [3], in assay [4] and in assay [7] was “inactive” in each case.

Consider `COc1c2c(cc3c1OCO3)CCN(C)C2`, for which the Potency entry in assay [1], in assay [2], in assay [3], in assay [4], in assay [5] and in assay [6] was “inactive” in each case. The Potency result in assay [7] is “inactive”.

As to `[Cl-].[Cl-].[Sn+2]`, the Potency result in assay [1], in assay [2], in assay [3] and in assay [4] was “inactive” each time.

As to `[Cl][Hg][c]1ccccc1`, the Potency was 24.3 nM (active) in assay [1], 12.2 µM (active) in assay [2] and 3.06 µM (active) in assay [4]. Besides, the Potency entry in assay [8] and in assay [5] was “inactive” in each case.

For `Clc1cc(Cl)c(-c2cc(Cl)c(Cl)cc2Cl)cc1Cl`, the Potency result in assay [1], in assay [2], in assay [3], in assay [4] and in assay [6] was “inactive” throughout.

On to `O=P(Cl)(Cl)Cl`, for which the Potency entry in assay [1], in assay [2], in assay [3], in assay [4], in assay [5] and in assay [6] was “inactive” in each case. For the same compound, the Potency result in assay [7] is “inactive”.

Consider `Nc1nc(N)c(N)c(N)n1`, for which the Potency result in assay [1], in assay [2], in assay [3] and in assay [4] was “inactive” in each case.

As for `O.O.O.O.O.O.O.O=S(=O)([O-])[O-].[Co+2]`, the Potency entry in assay [1], in assay [2], in assay [3] and in assay [4] was “inactive” each time.

`N#Cc1sc2c(=O)c3ccccc3c(=O)c=2sc1C#N`: the Potency in assay [1] was 3860 nM (active); in assay [2], 17.2 µM (active); in assay [3] it was 21.7 µM (active); in assay [4], 17.2 µM (active). For the same compound, the Potency result in assay [8], in assay [5] and in assay [6] was “inactive” each time.

Regarding `CC(=O)[O][Sn]([c]1ccccc1)([c]1ccccc1)[c]1ccccc1`, the Potency was 54.5 nM (active) in assay [1]; 0.77 µM (active) in assay [2]; 0.137 µM (active) in assay [3]; 0.137 µM (active) in assay [4]; 19.3 µM (active) in assay [7]. For the same compound, the Potency entry in assay [5] and in assay [6] was “inactive” each time.

`[O]=[Cr](=[O])([OH])[O][Cr](=[O])(=[O])[OH]`: the Potency is 1.95 µM (active) and 2.16 µM (active) in assay [1]; 27.6 µM (active) and 54.4 µM (active) in assay [2]; 24.6 µM (active) and 54.4 µM (active) in assay [3]. Moreover, the Potency entry in assay [8], in assay [5], in assay [6] and in assay [7] was “inactive” in each case.

For the compound `CC[C@H](C)[C@H]1O[C@]2(C=C[C@@H]1C)C[C@@H]1C[C@@H](C/C=C(\C)[C@@H](O[C@H]3C[C@H](OC)[C@@H](O[C@H]4C[C@H](OC)[C@@H](NC)[C@H](C)O4)[C@H](C)O3)[C@@H](C)/C=C/C=C3\CO[C@@H]4[C@H](O)C(C)=C[C@@H](C(=O)O1)[C@]34O)O2`, the Potency is 3060 nM (active) in assay [1]; 19.3 µM (active) in assay [2]; 9.69 µM (active) in assay [3]; 21.7 µM (active) in assay [4]; 27.3 µM (active) in assay [7]. In addition, the Potency result in assay [5] and in assay [6] was “inactive” in each case.

With `O=C(NC(=O)c1c(F)cccc1F)Nc1ccc(Oc2ccc(C(F)(F)F)cc2Cl)cc1F`, the Potency in assay [1] is 6860 nM (active); in assay [2], 68.6 µM (active). The Potency entry in assay [3], in assay [4] and in assay [6] was “inactive” each time.

For the compound `O.O.O.O.O.O.O=S(=O)([O-])[O-].[Ni+2]`, the Potency result in assay [1], in assay [2], in assay [3] and in assay [4] was “inactive” throughout.

`C[C@]12Cc3cn[nH]c3C[C@@H]1CC[C@@H]1[C@@H]2CC[C@@]2(C)[C@H]1CC[C@]2(C)O`: the Potency is 13300 nM (active) in assay [1], 8.41 µM (active) in assay [3] and 6.68 µM (active) in assay [4]. Further, the Potency result in assay [2] and in assay [7] was “inactive” throughout.

For `Nc1ccc(Cl)cc1C(=O)c1ccccc1F`, the Potency result in assay [1], in assay [2], in assay [3], in assay [8], in assay [4] and in assay [5] was “inactive” each time. The Potency entry in assay [7] was “inactive”.

For `Nc1c(Cl)c(Cl)c(Cl)c(Cl)c1Cl`, the Potency result in assay [1], in assay [2], in assay [3], in assay [4], in assay [6] and in assay [7] was “inactive” in each case. Besides, the Potency in assay [8] is 54.5 µM (active).

Turning to `CN(C)CCc1c[nH]c2ccccc12`, the Potency entry in assay [1], in assay [2], in assay [3], in assay [4] and in assay [7] was “inactive” in each case.
